# Most compounds without a hit are left out; they make up all but 6% or so of the library.
# Tau fluor cs = Counterscreen qHTS for Inhibitors of Tau Fibril Formation, Fluorescence Polarization. tau K18 P301L Alexa594 fluorescence, heparin fibrillization. Potency, µM (top dose mostly 57.7 µM), inactives show at the highest dose activity change, negative = decrease. 280,000 compounds, 0.93% hits; further: on the % scale 0 is the no-effect control and ±100 the full control effect; nearly all actives have a fitted effect of over 55% in size
#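 Human tau K18 P301L (15 uM unlabeled, 0.24 uM Alexa 594-labeled) in 100 mM sodium acetate pH 7 with 20 uM heparin, 6 hr at 37 C. ThT 30 uM added, 1 hr ambient; Alexa 594 FP and total fluorescence read at 555/632 nm.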
# VDR inh = Inhibitors of the vitamin D receptor (VDR): qHTS; VDR-SRC2-3 peptide fluorescence polarization, 2 h; 400,000 compounds, 0.93% hits; Vitamin D3 receptor (Homo sapiens), P11473; Potency, µM, for the others: max response, negative = inhibition, most hits filed as inhibitors; AID 504847, 2011; further: on the % scale 0 is the no-effect control and ±100 the full control effect
# Target sequence (P11473 whole entry, looked up): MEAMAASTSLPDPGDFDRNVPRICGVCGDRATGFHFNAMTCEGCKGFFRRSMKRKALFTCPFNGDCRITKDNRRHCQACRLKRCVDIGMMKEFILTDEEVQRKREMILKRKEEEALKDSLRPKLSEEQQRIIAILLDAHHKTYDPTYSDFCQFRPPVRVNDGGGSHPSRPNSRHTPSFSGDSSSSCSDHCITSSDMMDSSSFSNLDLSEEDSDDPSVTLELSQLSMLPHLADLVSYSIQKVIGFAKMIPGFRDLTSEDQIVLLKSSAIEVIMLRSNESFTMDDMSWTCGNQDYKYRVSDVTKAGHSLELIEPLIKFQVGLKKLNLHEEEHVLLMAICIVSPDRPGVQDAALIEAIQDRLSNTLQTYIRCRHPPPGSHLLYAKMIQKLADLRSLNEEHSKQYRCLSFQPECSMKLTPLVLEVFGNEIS
#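 Two reagent solutions held at 4 deg C in the dark were dispensed, compounds pinned at 23 nl, and the mixture incubated 2 h at room temperature. Read-out: fluorescence polarization of VDR–SRC2-3 peptide binding.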
# Tau FP inhib = qHTS for Inhibitors of Tau Fibril Formation, Fluorescence Polarization | 280,000 compounds, 0.39% hits | K18 P301L tau heparin fibrillization, Alexa594 FP, 6 h | AID 1468, 2008 | Potency, µM (titrated, usually from 57.7 µM), for inactives: at the highest dose activity, negative = inhibition, most hits filed as inhibitors; further: on the % scale 0 is the no-effect control and ±100 the full control effect; nearly all actives have a fitted effect of over 55% in size
# Target sequence (P10636 561-689 P618L limits assumed): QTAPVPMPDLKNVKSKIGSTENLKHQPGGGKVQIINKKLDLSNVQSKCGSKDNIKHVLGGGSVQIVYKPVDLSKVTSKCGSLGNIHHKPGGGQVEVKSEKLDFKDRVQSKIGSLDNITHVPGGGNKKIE
#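 Steps: dispense K18 P301L tau (15 uM plus 0.24 uM Alexa 594 tracer, final) in pH 7 sodium acetate; add compound; add heparin (20 uM final); incubate 6 hr, 37 C; add ThT (30 uM final); after 1 hr ambient, read FP.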
# Tau fibril ThT = qHTS for Inhibitors of Tau Fibril Formation, Thioflavin T Binding; AID 1460, 2008; 270,000 compounds, 2.1% hits; recombinant tau K18 P301L, heparin-induced fibrillization, ThT fluorescence; Microtubule-associated protein tau (Homo sapiens), P10636; Potency, µM (titrated, usually from 57.4 µM), inactives show at the highest dose activity, negative = inhibition, actives largely listed as inhibitors; further: on the % scale 0 is the no-effect control and ±100 the full control effect; nearly all actives have a fitted effect of over 55% in size
#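 ThT emission at 510 nm, taken 1 hr after adding 30 uM dye, quantifies aggregates formed when 20 uM heparin acts on human tau K18 P301L for 6 hr at 37 C.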
# Sfp inh = qHTS Assay for Inhibitors of Bacillus subtilis Sfp phosphopantetheinyl transferase (PPTase); 4'-phosphopantetheinyl transferase ffp (Bacillus subtilis), Q9F4F7; Biochemical Sfp PPTase activity, qHTS; Potency, µM, for inactives: largest response in the series, negative = inhibition, actives largely listed as inhibitors; 310,000 compounds, 3.5% hits; AID 1490, 2009;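 further: the enzyme is Sfp with the accession as filed and its product quenches rhodamine fluorescence; 0% = enzyme reaction without inhibitor and -100% = no enzyme wells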
#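 Fluorescence-quenching assay: 15 nM Sfp-PPTase preincubated 15 min at room temperature with compound, then 5 uM rhodamine-CoA and 12.5 uM BHQ-2-labelled YbbR peptide added. Fluorescence (ex 525/em 598 nm) read at start and after 30 min; difference gives rate.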
# PLK1 PBD block = qHTS for Inhibitors of PLK1-PDB (polo-like kinase 1 - polo-box domain): Primary Screen | Serine/threonine-protein kinase PLK1 (Homo sapiens), P53350 | 360,000 compounds, 2.8% hits | Potency, µM, for inactives: max response, negative = inhibition, most hits filed as inhibitors | Plk1 PBD binding of FITC phosphopeptide, fluorescence polarization | AID 720504, 2013; further: series mostly up to about 57 µM; on the % scale 0 is the no-effect control and ±100 the full control effect; nearly all actives have a fitted effect of over 65% in size
# VDR inh confirm = qHTS for Inhibitors of the vitamin D receptor (VDR): Hit Validation in Primary Screen. shares compounds with VDR inh. VDR-coactivator inhibition assay, qHTS confirmation. Potency, µM, usual class: inhibitors. 840 compounds, 89% hits. AID 602199, 2012
# VDR FP fluor = qHTS for Inhibitors of the vitamin D receptor (VDR): Hit Validation using a Fluorescein Assay | 840 compounds, 48% hits | Potency, µM (series often up to 57.1 µM), without a hit: top-dose activity change, negative = inhibition, usual class: inhibitors | VDR-coactivator binding, fluorescein fluorescence polarization | shares compounds with VDR inh
# VDR bla reporter = qHTS for Inhibitors of the vitamin D receptor (VDR): Hit Validation using a Beta-Lactamase Assay | AID 602202, 2012 | shares compounds with VDR inh | VDR beta-lactamase reporter cells, FRET ratio; cells co-treated with VDR agonist LG190178 | Potency, µM (doses to about 46.1 µM), inactives show at the top dose activity change, negative = inhibition, usual class: inhibitors | 840 compounds, 23% hits; further: on the % scale 0 is the no-effect control and ±100 the full control effect
# VDR cytotox = qHTS for Inhibitors of the vitamin D receptor (VDR): Hit Validation using a Cytotoxicity Assay; shares compounds with VDR inh; cytotoxicity counter-screen, cell viability, qHTS; Potency, µM (doses to about 48.3 µM), inactives show at the highest dose activity change, negative = cytotoxicity, usual class: cytotoxic; 840 compounds, 18% hits; AID 602204, 2012;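 further: plate controls were DMSO for no effect and high-concentration cycloheximide for full effect; nearly all actives have a fitted effect of over 75% in size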
# An asterisk follows results filed as active; ? = inconclusive; . = not tested or not shown; [ ] = dose if it differs, or a comment. The call rests on the fitted dose curve; in most records, active means well fitted curve in the direction sought with a large enough effect; inconclusive means small, poorly fitted or top-dose-only effect, or another doubt; inactive means no such curve, though single readings can be large; an effect the other way counts as inactive or inconclusive. Potency means the concentration at half of the fitted maximal effect.
SMILES,Tau fluor cs,VDR inh,Tau FP inhib,Tau fibril ThT,Sfp inh,PLK1 PBD block,VDR inh confirm,VDR FP fluor,VDR bla reporter,VDR cytotox
O=C(O)CN1C(=O)/C(=C\c2cc(Br)ccc2OCc2ccc(F)cc2)SC1=S,.,70.8µM*,.,.,-4.3%,21.2µM*,?,31.6µM*,24.4%,11.5%
COc1ccc(Br)cc1C1NC(c2ccc3c(c2)OCO3)=CC(c2cc(Cl)ccc2O)N1 (stereo not given),.,50.1µM*,.,.,.,.,?,?,?,-19.4%
O=C(/C=C/c1ccncc1)c1ccc2c(c1)OCCO2,5.3%,28.2µM*,-4.1%,?,-25.9%,-23.8%,26.7*,?,1.4%,-6.7%
CC(C)(C)c1nc(CN2CCOCC2)cc(CN2CCOCC2)c1O,-2.1%,-8.8%,-1.5%,-2.9%,8.3%,4.0%,.,.,.,.
CCC(=O)N1CCc2cc(S(=O)(=O)NC(CC(C)C)C(=O)Nc3cc(C)ccc3OC)ccc21 (stereo not given),-19.2%,13.4%,-3.9%,-10.3%,.,.,.,.,.,.
CC1(C)CN(c2ccc(Br)cc2Br)C1=O,-4.3%,1.3%,1.3%,-7.3%,8.5%,-5.5%,.,.,.,.
O=C(/C=C/c1ccnc2ccccc12)c1cccs1,6.5%,?,-3.8%,?,-18.2%,?,11.2*,17.8µM*,?,?
O=S(=O)(Nc1cc2nc3ccccc3nc2n1Cc1ccccc1)c1ccc(Cl)cc1,14.1µM*[quencher],39.8µM*,?,?,56.2µM*,?,29.9*,32.6%,?,?
CCSc1nc2cc(S(=O)(=O)N3CCOCC3)ccc2o1,.,25.1µM*,.,.,.,2.99µM*,9.47*,?,-0.8%,23.9%
CCCNC(=O)C1(C)CCN(Cc2ccc3ccccc3c2Br)C1 (stereo not given),.,.,.,.,.,-15.4%,.,.,.,.
C=CCNc1ncnc2c1ncn2[C@H]1CN(CCc2ccccc2)C[C@@H](CO)O1,.,.,.,.,.,-5.3%,.,.,.,.
Cc1cccc(CS(=O)(=O)c2ncc(Cl)c(C(=O)NCc3ccccc3)n2)c1,1.4%,15.8µM*,3.5%,5.1%,?,?,4.74*,7.94µM*,14.6µM*,23.1µM*
O=S1OC(c2ccccc2)c2cc(Cl)ccc21 (stereo not given),.,22.4µM*,.,.,.,?,3.16*,3.55µM*,2.6%,21.9%
COc1ccc(C2=CC(=O)N(Nc3ccccc3)C2=O)cc1,0.2%,?,-0.5%,?,-3.6%,-24.9%,3.16*,3.55µM*,-6.6%,12.7%
Cc1cc(C(=O)Nc2sc(C)c(C)c2C#N)no1,-7.2%,9.5%,1.2%,?,-4.8%,-28.0%,.,.,.,.
CCCc1nnc(NC(=O)c2nc(S(=O)(=O)Cc3cccc(C)c3)ncc2Cl)s1,.,14.1µM*,.,.,-25.5%,-17.1%,5.97*,?,11.6µM*,16.4µM*
C=CCn1c(Sc2ncc([N+](=O)[O-])s2)n[nH]c1=O,?,28.2µM*,?,?,10µM*,1.19µM*,15*,?,25.9µM*,?
N#CC(C(=O)Nc1ccccc1)=C1Nc2ccccc2N1,?,0.6%,5.8%,?,0.8%,-3.9%,.,.,.,.
Nc1c(Br)cc2oc(-c3ccccc3)nc2c1Br,-2.2%,-2.5%,0.1%,-10.9%,9.3%,2.8%,.,.,.,.
Cc1cccc(CS(=O)(=O)c2ncc(Cl)c(C(=O)Nc3c(C)cccc3C)n2)c1,.,22.4µM*,.,.,-24.2%,18.9µM*,6.7*,?,14.6µM*,?
O=c1[nH]c(/C=C/c2cccc([N+](=O)[O-])c2)c([N+](=O)[O-])c(=O)[nH]1,.,28.2µM*,.,.,-18.9%,-4.5%,11.9*,7.08µM*,23.6%,?
O=[N+]([O-])c1ccccc1/C=N/Nc1nc(N2CCCC2)nc(N2CCCC2)n1,-1.5%,-13.4%,10.1%,-6.7%,17.4%,-3.9%,.,.,.,.
Cc1[nH]n(-c2ncc(-c3ccccc3)s2)c(=O)c1C(c1ccc(Cl)cc1)C(C#N)C#N (stereo not given),?,35.5µM*,?,14.1µM*,?,3.77µM*,6.7*,?,19.6%,-5.0%
CCOC(=O)c1cc(-c2ccc(OC)cc2)n(CCC(=O)Nc2ccccc2OC)c1C,-23.5%,1.4%,14.7%,-4.0%,.,.,.,.,.,.
O=C(CSc1nc2cc(S(=O)(=O)N3CCOCC3)ccc2o1)Nc1c(F)cccc1F,-13.7%,17.8µM*,-16.1%,?,12.6µM*,2.67µM*,10.6*,7.08µM*,2.0%,5.4%
CCCC(C)C(=O)Nc1cc(S(=O)(=O)N2CCCCC2)ccc1N1CCOCC1 (stereo not given),.,7.5%,.,.,.,-17.5%,.,.,.,.
COc1ccc(C(=O)N/N=C/c2cccc3cccnc23)cc1,-3.8%,10.2%,2.9%,-16.5%,13.6%,-2.4%,.,.,.,.
O=C(N/N=C/c1ccc(OC(=O)c2cccs2)cc1)c1ccc(F)cc1,-3.8%,-24.4%,-2.4%,-15.1%,-6.6%,-8.5%,.,.,.,.

# Compound activity (PubChem BioAssay)
